From publication PMC5540273 (PLoS ONE, 2017)

Tests used:
Settings in all cases: concentration: 1 μM, replicates: in singlicate; n = 1
[1] = system: EPHB4
[2] = system: EPHB6
[3] = system: ERBB2
[4] = system: ERBB3
[5] = system: ERBB4
[6] = system: T1, ERK1
T1 construct: gene MAPK3

[7] = system: T2, ERK2
T2 construct: gene MAPK1

[8] = system: T3, ERK3
T3 construct: gene MAPK6

[9] = system: T4, ERK4
T4 construct: gene MAPK4

[10] = system: T5, ERK5
T5 construct: gene MAPK7

[11] = system: T6, ERK8
T6 construct: gene MAPK15

[12] = system: ERN1
[13] = system: T7, FAK
T7 construct: gene PTK2

[14] = system: FER
[15] = system: FES
[16] = system: FGFR1
[17] = system: FGFR2
[18] = system: FGFR3
[19] = system: FGFR4
[20] = system: FGR
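Further: KINOMEscan kinase panel screen.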

| SMILES | %Inh [1] | %Inh [2] | %Inh [3] | %Inh [4] | %Inh [5] | %Inh [6] | %Inh [7] | %Inh [8] | %Inh [9] | %Inh [10] | %Inh [11] | %Inh [12] | %Inh [13] | %Inh [14] | %Inh [15] | %Inh [16] | %Inh [17] | %Inh [18] | %Inh [19] | %Inh [20] |
| --- | --- | --- | --- | --- | --- | --- | --- | --- | --- | --- | --- | --- | --- | --- | --- | --- | --- | --- | --- | --- |
| CNc1nc(-c2ccc3c(N)n[nH]c3c2)cc(N2C[C@@H](C(=O)Nc3ccccc3)CC[C@H]2C)n1 [GSK2298859] | 14% | 9% | 12% | 0% | 19% | 0% | 0% | 6% | 0% | 0% | 0% | 2% | 0% | 33% | 0% | 23% | 0% | 16% | 0% | 22% |
| CC(C)c1cc(-c2ccc3c(N)n[nH]c3c2)nc(N)n1 [GSK2250882] | 18% | 4% | 25% | 0% | 0% | 1% | 0% | 0% | 26% | 0% | 0% | 4% | 0% | 14% | 19% | 0% | 18% | 9% | 8% | 34% |
| COc1nccc(-c2c(-c3ccc(F)cc3)ncn2CCCN2CCOCC2)n1 [SB-282852] | 0% | 17% | 40% | 46% | 4% | 0% | 0% | 0% | 0% | 0% | 4% | 16% | 0% | 0% | 0% | 46% | 0% | 0% | 0% | 1% |
| CC(=O)c1c(C)c2cnc(Nc3ccn(C)n3)nc2n(C2CCCC2)c1=O | 0% | 6% | 0% | 0% | 0% | 0% | 0% | 15% | 17% | 9% | 17% | 0% | 0% | 9% | 0% | 0% | 0% | 0% | 11% | 0% |
| Cc1ccc(NC(=O)Nc2ccccc2F)cc1-c1ccc(C(=O)Nc2ccncc2)cc1 [GSK1398477] | 21% | 20% | 8% | 0% | 0% | 8% | 9% | 11% | 20% | 0% | 0% | 13% | 0% | 16% | 11% | 19% | 14% | 23% | 21% | 26% |
| Cl.Cl.Cl.N#Cc1ccc(CCNc2nccc(-c3cccc(CN4CCNCC4)c3)n2)cc1 [GSK2137462] | 16% | 1% | 0% | 0% | 0% | 0% | 0% | 31% | 4% | 0% | 28% | 25% | 56% | 4% | 6% | 0% | 10% | 17% | 22% | 23% |
| Nc1nccc(-c2c(-c3ccc(F)cc3)ncn2C2CCN(Cc3ccccc3)CC2)n1 [SB-219980] | 17% | 58% | 18% | 0% | 19% | 0% | 21% | 0% | 0% | 0% | 0% | 41% | 0% | 0% | 23% | 0% | 0% | 0% | 0% | 18% |
| COC(=O)c1cccc(NC(=O)NC2CCN(c3ccnc(Nc4ccc(OC)cc4)n3)C2)c1 (stereo not drawn) [GSK1379746] | 19% | 37% | 65% | 24% | 23% | 0% | 0% | 5% | 2% | 6% | 0% | 5% | 0% | 13% | 0% | 0% | 0% | 0% | 4% | 11% |
| Cc1nccc(-c2c(-c3ccc(F)cc3)ncn2CCCN2CCOCC2)n1.Cl [SB-282975] | 0% | 15% | 0% | 34% | 0% | 6% | 8% | 0% | 96.5% | 25% | 9% | 0% | 35% | 26% | 12% | 38% | 22% | 33% | 0% | 0% |
| Cc1ccc(NC(=O)Nc2ccc(Cl)cc2)cc1-c1ccc(C(=O)Nc2ccncc2)cc1 [GSK1398472] | 23% | 2% | 25% | 0% | 0% | 0% | 0% | 15% | 3% | 0% | 0% | 0% | 0% | 15% | 0% | 0% | 39% | 13% | 14% | 18% |
| CC[C@@H]1CO[C@H](C(=O)Nc2ccccc2)CN1c1cc(-c2ccc3c(N)n[nH]c3c2)nc(NC)n1 [GSK2376236] | 16% | 3% | 8% | 0% | 18% | 0% | 0% | 8% | 42% | 7% | 0% | 19% | 0% | 27% | 9% | 0% | 0% | 41% | 19% | 31% |
| COc1ccc(Nc2nccc(N3CCC(NC(=O)C(C)c4ccc(Cl)cc4)CC3)n2)cc1 (stereo not drawn) [GSK1379812] | 0% | 100% | 19% | 19% | 0% | 0% | 4% | 2% | 0% | 0% | 0% | 0% | 0% | 46% | 19% | 0% | 0% | 30% | 4% | 5% |
| CS(=O)(=O)CCNCc1nc(-c2ccc3ncnc(Nc4ccc(OCc5ccccc5)c(Cl)c4)c3c2)cs1.Cl [GW582764] | 8% | 0% | 100% | 58% | 97.8% | 0% | 0% | 0% | 0% | 0% | 0% | 0% | 0% | 0% | 0% | 0% | 0% | 0% | 0% | 18% |
| COc1ccc(CSc2nnc(-c3ccc4c(c3)CCO4)o2)cc1 | 13% | 0% | 18% | 0% | 0% | 0% | 0% | 0% | 0% | 6% | 0% | 0% | 0% | 0% | 12% | 0% | 0% | 0% | 0% | 14% |
| CSc1ccc(-c2nc3n(c2-c2ccncc2)CCC3)cc1 [SKF-105561] | 21% | 15% | 0% | 0% | 3% | 0% | 0% | 0% | 0% | 0% | 1% | 0% | 0% | 0% | 28% | 1% | 0% | 0% | 0% | 25% |
| COc1ccc(Nc2nccc(N3CCC(NC(=O)c4cc5ccccc5s4)C3)n2)cc1 (stereo not drawn) [GSK1379738] | 0% | 17% | 1% | 8% | 0% | 0% | 0% | 0% | 15% | 0% | 0% | 0% | 0% | 0% | 0% | 0% | 0% | 2% | 4% | 15% |
| Cn1cncc1-c1cc2c(Nc3ccc(OCc4ccccc4)cc3)ncnc2cn1 [GW281179] | 17% | 21% | 99.6% | 75% | 70% | 0% | 0% | 0% | 0% | 0% | 0% | 0% | 0% | 14% | 0% | 9% | 19% | 2% | 12% | 18% |
| O=C(Nc1n[nH]c2nc(-c3cccs3)c(Br)cc12)C1CCCC1 [SB-743341] | 22% | 22% | 0% | 3% | 0% | 0% | 10% | 9% | 0% | 0% | 61% | 43% | 1% | 20% | 18% | 28% | 0% | 2% | 3% | 23% |
| CNC(=O)c1ccc(C)c(-n2c(C)cc(OCc3ccc(F)cc3F)c(Br)c2=O)c1 | 0% | 0% | 0% | 0% | 13% | 0% | 0% | 0% | 0% | 0% | 13% | 0% | 0% | 18% | 0% | 0% | 0% | 0% | 0% | 0% |
| Fc1ccc(-c2nc3n(c2-c2ccncc2)CCS3)cc1 [GI98581] | 2% | 7% | 0% | 3% | 8% | 10% | 25% | 5% | 0% | 0% | 0% | 28% | 0% | 13% | 0% | 0% | 0% | 20% | 0% | 21% |
| Cc1ccccc1-c1cc(-c2c[nH]nc2-c2ccccn2)ccn1 [GW680061] | 10% | 4% | 22% | 0% | 25% | 1% | 0% | 0% | 25% | 0% | 0% | 0% | 0% | 2% | 0% | 0% | 0% | 0% | 0% | 15% |
